The list is not random: actives were taken first. Their share in the collection is about 7.8%.
Vaccinia Venus: qHTS for Stage-Specific Inhibitors of Vaccinia Orthopoxvirus: Venus Reporter Primary qHTS; hit rate 0.46% among 330,000; Potency, µM (doses to about 36.5 µM), usual class: inhibitors; Vaccinia virus Venus reporter expression, fluorescence; calls by dose curve; tested in A549 cells; further: nearly all actives have a fitted effect of over 30% in size
HCV inhibitor: qHTS Assay for Inhibitors of Hepatitis C Virus (HCV); Huh7.5.1 HCVcc-Cre infection, luciferase reporter, 44 h; Potency, µM (series often up to 41.8 µM), most hits filed as inhibitors; hit rate 3.4% among 340,000; active means well fitted inhibition curve with a large enough effect; inconclusive means small, poorly fitted or top-dose-only effect, or another doubt; inactive means no such curve, though single readings can be large or run the other way
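Antiviral activity was scored by luciferase reporter output from cells infected with HCVcc-Cre (~0.5 moi) in presence of compound, 44 h infection period, cells seeded 1,000/well 4 h prior.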
HCMV inh: qHTS Assay for inhibitors of the human cytomegalovirus (HCMV); hit rate 4.5% among 410,000; activity change, negative = inhibition, % at 57.5 µM; HFF cells, HCMV-luciferase reporter, 72 h; hits give low values; in the data active means activity change below about -60%; inconclusive means no clear call, values can overlap the other calls; inactive means above about -39%
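After 16 h attachment at 37C, HFF cells received test compound and HCMV-luciferase (1 PFU/cell); reporter luminescence read 72 h later, data normalized against buffer-only and known inhibitor Salinomycin.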
LASV entry inh: qHTS for Inhibitors of binding or entry into cells for Lassa Virus; Lassa virus pseudotype entry inhibition, cell reporter; AID 540256, 2011; hit rate 1.2% among 300,000; Potency, µM (titrated, usually from 37.9 µM), actives largely listed as inhibitors; calls by dose curve; tested in HEK293 cells; further: nearly all actives have a fitted effect of over 50% in size
Vaccinia mCherry: qHTS for Stage-Specific Inhibitors of Vaccinia Orthopoxvirus: mCherry Reporter Primary qHTS. Vaccinia virus mCherry reporter infection, fluorescence. Potency, µM (doses to about 36.5 µM), actives largely listed as inhibitors. AID 720579, 2013. hit rate 0.63% among 310,000; calls by dose curve; tested in A549 cells; further: nearly all actives have a fitted effect of over 35% in size
MARV entry inh: qHTS for inhibitors of binding or entry into cells for Marburg Virus. Potency, µM (titrated, usually from 37.8 µM), usual class: inhibitors. hit rate 1.8% among 300,000. Marburg virus pseudotyped entry inhibition, cell reporter; calls by dose curve; tested in HEK293 cells
Hits are given with their value.

COc1ccc2oc3cc(C)[n+]([O-])c(-c4ccc(Br)cc4)c3c2c1 was read as Vaccinia Venus inactive, HCV inhibitor inconclusive, HCMV inh -84.3, LASV entry inh inconclusive, Vaccinia mCherry inactive and MARV entry inh inactive.
For C=CCn1c(C)cc(C(=O)CN2C(=O)c3ccccc3S2(=O)=O)c1C the results were Vaccinia Venus inactive, HCV inhibitor inactive, LASV entry inh inconclusive, Vaccinia mCherry inactive and MARV entry inh inconclusive.
COc1cccc(NC(=O)C2CCN(S(=O)(=O)c3cc(-c4noc(C)n4)ccc3C)CC2)c1 was read as Vaccinia Venus inconclusive, HCMV inh -72.4, LASV entry inh inconclusive and Vaccinia mCherry inconclusive.
`Cc1nc(-c2cccc(S(=O)(=O)N3CCC(C(=O)NCc4ccccc4Cl)CC3)c2)no1` gave Vaccinia Venus inactive, HCMV inh inactive, LASV entry inh inactive and Vaccinia mCherry inactive.
For COc1ccc(CNc2nc(NCc3ccc(OC)cc3)n(C(=O)c3ccccc3[N+](=O)[O-])n2)cc1 the results were Vaccinia Venus inactive, HCV inhibitor inconclusive, HCMV inh inactive, LASV entry inh 4.11µM, Vaccinia mCherry inactive and MARV entry inh inactive.
C[n+]1c(-c2ccccc2)cc(-c2ccc(Cl)cc2)cc1-c1ccccc1 was read as Vaccinia Venus inactive, HCV inhibitor inactive, HCMV inh inconclusive, LASV entry inh inconclusive, Vaccinia mCherry inactive and MARV entry inh inconclusive.
CC(=O)c1ccc(N2CCN(S(=O)(=O)c3cc(-c4noc(C)n4)ccc3C)CC2)cc1 was read as Vaccinia Venus inactive, HCMV inh inactive, LASV entry inh inactive and Vaccinia mCherry inactive.
`CC(C)c1ccc(OCC(=O)Nc2c(C(=O)c3ccc(F)cc3)oc3ccccc23)cc1` gave Vaccinia Venus inactive, HCMV inh inactive, LASV entry inh inactive, Vaccinia mCherry inactive and MARV entry inh inactive.
For O=C1CN(C(=O)CSc2nc(-c3ccccc3)cs2)c2ccccc2N1 the results were Vaccinia Venus inactive, HCV inhibitor inconclusive, HCMV inh -61.4, LASV entry inh inconclusive, Vaccinia mCherry inactive and MARV entry inh inconclusive.
For CC(C)(C)c1ccc(OCCCNCc2ccccc2)cc1 the results were Vaccinia Venus inconclusive, HCV inhibitor 11.2µM, HCMV inh inactive, LASV entry inh inconclusive, Vaccinia mCherry inactive and MARV entry inh inconclusive.
`Cc1ccc(NC(=O)C(=O)Nc2ccccn2)cc1` gave Vaccinia Venus inactive, HCV inhibitor inactive, HCMV inh inactive, LASV entry inh 2.91µM, Vaccinia mCherry inactive and MARV entry inh 1.12µM.
COc1ccc(NS(=O)(=O)c2ccc3nc(COc4ccc(C#N)cc4)[nH]c3c2)cc1 was read as Vaccinia Venus inactive, HCV inhibitor 12.6µM, HCMV inh inactive, LASV entry inh inactive, Vaccinia mCherry inactive and MARV entry inh inactive.
Screening COc1cc(N(C)C)c(OC)cc1/C=C1\Cc2ccccc2C1=O returned Vaccinia Venus inactive and Vaccinia mCherry inactive.
Screening COc1ccc(S[C@]2(c3nc(C)no3)CC(=O)N(c3ccccc3)[C@@H]2c2ccc(OC)cc2)cc1 returned HCMV inh inactive.
Screening COc1ccc(Br)cc1CNC(=O)c1cnc2sc(N3CCC(C)CC3)nn2c1=O returned Vaccinia Venus inactive, HCMV inh inactive, LASV entry inh inconclusive and Vaccinia mCherry inactive.
Screening CC(C)(C)c1ccc(OCCCNC2CCCC2)cc1 returned Vaccinia Venus inactive, HCV inhibitor inconclusive, HCMV inh inactive, LASV entry inh inconclusive, Vaccinia mCherry inactive and MARV entry inh 6.31µM.
Screening CCCN1Cc2cccc(C(=O)Nc3ccccc3F)c2C1=O returned Vaccinia Venus inactive, HCMV inh inactive, LASV entry inh inconclusive, Vaccinia mCherry inactive and MARV entry inh inactive.
Screening Cc1cc(-c2ccccc2)cc(C)n1 returned Vaccinia Venus inactive, HCV inhibitor inactive, HCMV inh inconclusive, LASV entry inh inactive, Vaccinia mCherry inactive and MARV entry inh inactive.
Screening CCc1cccc(NC(=O)C2CCCN2S(=O)(=O)c2ccc3nc(-c4ccccc4)[nH]c3c2)c1 (stereo not given) returned Vaccinia Venus inconclusive, HCMV inh -60.3, LASV entry inh inactive and Vaccinia mCherry inconclusive.
For COc1ccc(Cn2ccnc2SCC(=O)NCc2ccccc2)cc1 the results were Vaccinia Venus inactive, HCMV inh inactive, LASV entry inh inactive and Vaccinia mCherry inactive.
`CCOc1ccc(NC(=O)CCc2nnc3n(C)c(=O)c4sccc4n23)cc1` gave Vaccinia Venus inactive, HCMV inh inactive, LASV entry inh inactive, Vaccinia mCherry inactive and MARV entry inh inactive.
Screening COc1cccc(NC(=O)C2CCN(S(C)(=O)=O)CC2)c1 returned Vaccinia Venus inactive, HCV inhibitor inactive, HCMV inh inactive, LASV entry inh inactive, Vaccinia mCherry inactive and MARV entry inh inactive.
Cc1ccc(OCCCNC2CCCC2)cc1 was read as HCV inhibitor inactive, HCMV inh inactive, LASV entry inh inactive and MARV entry inh inactive.
Cc1cc(C(=O)CN2C(=O)c3ccccc3S2(=O)=O)c(C)n1C(C)C was read as Vaccinia Venus inactive, HCV inhibitor inactive, HCMV inh active, LASV entry inh 2µM, Vaccinia mCherry inactive and MARV entry inh 0.501µM.
`Cc1cc(C)nc(NC(=O)CN2C(=O)c3ccccc3S2(=O)=O)n1` gave Vaccinia Venus inactive, HCV inhibitor inactive, HCMV inh inactive, LASV entry inh inactive, Vaccinia mCherry inactive and MARV entry inh inactive.
For CC(C)Sc1nc2ccc(Br)cc2[nH]1 the results were Vaccinia Venus inactive, HCV inhibitor inactive, HCMV inh -102.3, LASV entry inh inactive, Vaccinia mCherry inactive and MARV entry inh inconclusive.
`Cc1cc(Cl)ccc1NC(=S)Nc1ccccn1` gave HCV inhibitor inactive, HCMV inh inactive, LASV entry inh inactive and MARV entry inh inactive.
O=[N+]([O-])c1ccc(C[n+]2ccc(Cc3ccccc3)cc2)cc1 was read as Vaccinia Venus inactive, HCV inhibitor inactive, HCMV inh -73.5, LASV entry inh inactive, Vaccinia mCherry inconclusive and MARV entry inh inactive.
CC(=O)Nc1sc2c(c1CN1CCCC1)CCCC2 was read as Vaccinia Venus inactive, HCV inhibitor inconclusive, HCMV inh inactive, LASV entry inh inactive, Vaccinia mCherry inactive and MARV entry inh inconclusive.
CC(=O)N[C@@H](C)c1nc2ccccc2n1CCCN1CCN(c2nc(-c3ccc(C)cc3)cs2)CC1 was read as Vaccinia Venus inconclusive, HCV inhibitor 3.55µM, HCMV inh -67.5 and Vaccinia mCherry inconclusive.
For C=CCn1c(SCC(=O)N2CC(=O)Nc3ccccc32)nc2scc(-c3cccs3)c2c1=O the results were HCV inhibitor inconclusive, HCMV inh inactive, LASV entry inh 14.6µM and MARV entry inh inconclusive.
COc1ccccc1NC(=O)C(=O)Nc1ccccn1 was read as Vaccinia Venus inactive, HCV inhibitor inactive, HCMV inh inactive, LASV entry inh inconclusive, Vaccinia mCherry inactive and MARV entry inh inconclusive.
`COc1ccc(-c2cn3nc(N4CCCC(C(=O)NCc5ccccc5OC)C4)sc3n2)cc1` (stereo not given) gave Vaccinia Venus inactive, HCMV inh inactive, LASV entry inh inactive and Vaccinia mCherry inactive.

Compound activity: PubChem, National Center for Advancing Translational Sciences (NCATS)
